# Laboratory results: PubChem BioAssay
# Active and inactive are the calls of the source.
# How the values were obtained:
# [1] = tested on: Human papillomavirus type 1a protein E7 (residues 44-93); assay: HPV1a E7 fragment binders on microarrays, primary screen, biochemical, small-molecule microarray, residues 44-93, 635 nm fluorescence (AID 1108); settings: small-molecule microarray binding, fluorescence 635 nm; higher = more signal;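 further: E7 fragment applied at 1 µg/mL in TBST for 1 h at 4 C; score combines spot fluorescence with its signal to noise ratio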
# [2] = modulators of HCV replicon luciferase signal, primary screen, HCV replication inhibitor project, Huh7 cells, luciferase reporter (AID 1109); settings: 48 h, higher = more signal;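 further: huh7 hepatoma cells harbouring a luciferase neomycin HCV replicon reporter; luciferase luminescence as measure of HCV replicon replication; test concentration not given here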
# [3] = target: Left-right determination factor 2 (Homo sapiens) (UniProt O00292); assay: LEFTY2 binders on small-molecule microarrays, primary screen, biochemical, small-molecule microarray, 635 nm fluorescence scan (AID 1110); settings: LEFTY2 binding, higher = more signal
# [4] = target: Calmodulin-1 (Homo sapiens) (UniProt P0DP23); assay: CALM1 binders on microarrays, EGTA buffer, profiling panel, biochemical, small-molecule microarray, Cy5-labelled CALM1 (AID 1111); settings: Cy5-CALM1 binding fluorescence, higher = more signal;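 further: labelled calmodulin applied in Tris saline Tween buffer holding calcium plus EGTA and DTT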
# [5] = target: Calmodulin-1 (Homo sapiens) (UniProt P0DP23); assay: calcium-bound CALM1 binders on microarrays, profiling panel, artefact control for SMM control-protein annotation, biochemical, small-molecule microarray, Cy5-labelled CALM1, plus calcium (AID 1112); settings: Cy5-CALM1 binding fluorescence, higher = more signal;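 further: score merges spot fluorescence with signal to noise from triplicate slides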
# [6] = small-molecule microarray binders of probe aWnt5a, primary screen, biochemical, biotinylated probe, 635/667 nm fluorescence (AID 1113); settings: higher = more signal;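 further: score merges 667 nm fluorescence intensity with signal-to-noise per printed feature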
# [7] = small-molecule microarray binders of probe aShh, primary screen, biochemical, biotinylated probe, 635/667 nm fluorescence (AID 1114); settings: higher = more signal;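 further: probe is biotin-labelled aShh protein from a stem cell growth factor screen; measures binding of labelled protein to compounds printed on the slide; score merges feature fluorescence at 667 nm with signal-to-noise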
# [8] = small-molecule microarray binders of probe aNog, primary screen, biochemical, biotinylated probe, 635/667 nm fluorescence (AID 1115); settings: higher = more signal;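 further: probe is biotinylated aNog protein used at 0.15 µg/mL for 1 h at 4 C; z-score combines 667 nm fluorescence of each spot with its signal to noise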
# [9] = target: Torsin-1A-interacting protein 1 (Homo sapiens) (UniProt Q5JTV8); assay: LAP1 binders from COS7 cell lysate, primary screen, small-molecule microarray, 635/667 nm fluorescence (AID 1116); settings: COS7-hLAP1 lysate binding, 635 nm fluorescence, higher = more signal
# [10] = target: Alpha-bungarotoxin (Bungarus multicinctus) (UniProt P60615); assay: alpha-bungarotoxin binders on microarray, profiling panel, artefact control for SMM control protein annotation, biochemical, small-molecule microarray, Alexa647 label, 635/667 nm fluorescence (AID 1117); settings: alpha-BTX-A647 binding fluorescence, higher = more signal
# Albumin (Bos taurus) = Albumin (Bos taurus) (UniProt P02769); assay: bovine serum albumin binders on microarray, profiling panel, artefact control for SMM control protein annotation, biochemical, small-molecule microarray, Alexa647 label, 635/667 nm fluorescence (AID 1118); settings: BSA-A647 binding, fluorescence 635 nm, higher = more signal;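 further: score merges 667 nm emission intensity and signal-to-noise per printed compound spot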
# [11] = small-molecule microarray binders of probe aXIP, primary screen, biochemical, NeuroSMM set, 635/667 nm fluorescence (AID 1119); settings: higher = more signal, called active from +8 up or from −8 down;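 further: probe is the protein aXip251-270 applied at 1 µg/mL to compound-printed slides; binding of probe to printed compounds measured as 667 nm fluorescence plus signal to noise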
# [12] = small-molecule binders of probe aNOTCH3, primary screen, biochemical, small-molecule microarray, 635/667 nm fluorescence (AID 1120); settings: higher = more signal;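 further: probe is a biotin-tagged antibody raised against NOTCH3 rather than NOTCH3 protein; score merges spot fluorescence near 667 nm with spot signal to noise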
# [13] = small-molecule binders of probe aNOTCH2, primary screen, biochemical, small-molecule microarray, 635/667 nm fluorescence (AID 1121); settings: higher = more signal;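 further: score merges feature fluorescence read at 667 nm with its signal to noise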
# [14] = target: Carbonic anhydrase 2 (Homo sapiens) (UniProt P00918); assay: CAII small-molecule binders, profiling panel, biochemical, small-molecule microarray, Alexa647-labelled CAII (AID 1122); settings: CAII-A647 binding fluorescence, higher = more signal
# [15] = COS7 lysate on small-molecule microarray, probe aHis, 635 nm (AID 1123); settings: COS7 cell lysate, fluorescence, higher = more signal;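 further: z-score combines 667nm fluorescence intensity with signal-to-noise per printed compound spot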
# [16] = compound binding in COS7 lysate, probe aLAP1, primary screen, cell lysate, small-molecule microarray (AID 1124); settings: probe aLAP1, fluorescence, higher = more signal;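 further: lysate comes from COS7 cells expressing LAP1 and is applied at 0.3 µg/mL; score merges spot fluorescence near 667 nm with signal-to-noise over triplicate slides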
# Sam68 (KHDRBS1) = assay: Sam68 small-molecule binders, primary screen, biochemical, small-molecule microarray, 635 nm fluorescence (AID 1125); settings: small-molecule microarray binding, higher = more signal;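 further: score merges 667 nm channel intensity with signal to noise over triplicate slides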
# [17] = tested on: Chordin-like protein 2 (CHRDL2); assay: CHRDL2 small-molecule binders, primary screen, biochemical, small-molecule microarray, 635 nm fluorescence (AID 1126); settings: small-molecule microarray binding, fluorescence 635 nm; higher = more signal;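 further: printed compound slides probed with Chrdl2 protein at 4 µg/mL for 1 h at 4 C; score merges 667 nm emission intensity with signal to noise over three replicate slides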
# [18] = target: Concanavalin-A (Canavalia ensiformis) (UniProt P02866); assay: ConA small-molecule binders, primary screen, artefact control for SMM control protein annotation, biochemical, small-molecule microarray, Alexa647 label, 635 nm (AID 1127); settings: ConA-A647 binding fluorescence, higher = more signal;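 further: z combines 667 nm emission intensity with signal-to-noise across three replicate slides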
# Chain of Concanavalin-A (Canavalia ensiformis) (P02866 whole entry, looked up): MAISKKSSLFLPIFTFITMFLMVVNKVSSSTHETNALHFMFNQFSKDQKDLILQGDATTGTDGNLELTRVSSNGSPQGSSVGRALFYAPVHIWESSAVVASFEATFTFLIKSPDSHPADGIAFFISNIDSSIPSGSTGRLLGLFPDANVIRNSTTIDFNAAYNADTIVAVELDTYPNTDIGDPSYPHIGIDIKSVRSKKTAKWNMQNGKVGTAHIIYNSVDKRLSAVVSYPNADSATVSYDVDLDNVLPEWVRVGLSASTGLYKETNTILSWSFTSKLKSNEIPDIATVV
# Chain of Torsin-1A-interacting protein 1 (Homo sapiens) (Q5JTV8 whole entry, looked up): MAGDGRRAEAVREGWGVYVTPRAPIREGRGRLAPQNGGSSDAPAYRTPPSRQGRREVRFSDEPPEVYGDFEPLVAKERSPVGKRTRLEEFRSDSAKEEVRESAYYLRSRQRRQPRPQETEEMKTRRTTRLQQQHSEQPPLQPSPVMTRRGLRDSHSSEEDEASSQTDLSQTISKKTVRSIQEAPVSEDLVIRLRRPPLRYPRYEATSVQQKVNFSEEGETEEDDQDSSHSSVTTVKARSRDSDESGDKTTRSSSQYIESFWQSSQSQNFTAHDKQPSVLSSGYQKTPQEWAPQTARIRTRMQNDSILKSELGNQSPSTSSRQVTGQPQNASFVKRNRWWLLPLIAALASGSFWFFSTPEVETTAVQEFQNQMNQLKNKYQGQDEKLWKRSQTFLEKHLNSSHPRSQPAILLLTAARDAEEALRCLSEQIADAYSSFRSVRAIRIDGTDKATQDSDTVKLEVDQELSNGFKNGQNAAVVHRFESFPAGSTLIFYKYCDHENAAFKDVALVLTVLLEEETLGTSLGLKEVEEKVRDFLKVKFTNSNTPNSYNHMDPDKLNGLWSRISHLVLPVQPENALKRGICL
# Chain of Left-right determination factor 2 (Homo sapiens) (O00292 whole entry, looked up): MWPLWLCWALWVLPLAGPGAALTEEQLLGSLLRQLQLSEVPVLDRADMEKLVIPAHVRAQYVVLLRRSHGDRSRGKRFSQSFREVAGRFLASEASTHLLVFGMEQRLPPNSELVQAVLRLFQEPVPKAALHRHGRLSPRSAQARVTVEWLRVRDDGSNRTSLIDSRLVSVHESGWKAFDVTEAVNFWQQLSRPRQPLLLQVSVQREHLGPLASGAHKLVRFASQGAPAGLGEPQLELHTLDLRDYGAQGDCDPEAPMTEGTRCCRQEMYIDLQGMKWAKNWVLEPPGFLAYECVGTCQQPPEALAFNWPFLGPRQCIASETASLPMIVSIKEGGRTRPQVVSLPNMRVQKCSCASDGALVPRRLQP
# Chain of Alpha-bungarotoxin (Bungarus multicinctus) (P60615 whole entry, looked up): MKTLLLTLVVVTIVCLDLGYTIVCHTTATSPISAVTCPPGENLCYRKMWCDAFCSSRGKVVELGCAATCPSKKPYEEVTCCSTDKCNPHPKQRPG
# Chain of Albumin (Bos taurus) (P02769 whole entry, looked up): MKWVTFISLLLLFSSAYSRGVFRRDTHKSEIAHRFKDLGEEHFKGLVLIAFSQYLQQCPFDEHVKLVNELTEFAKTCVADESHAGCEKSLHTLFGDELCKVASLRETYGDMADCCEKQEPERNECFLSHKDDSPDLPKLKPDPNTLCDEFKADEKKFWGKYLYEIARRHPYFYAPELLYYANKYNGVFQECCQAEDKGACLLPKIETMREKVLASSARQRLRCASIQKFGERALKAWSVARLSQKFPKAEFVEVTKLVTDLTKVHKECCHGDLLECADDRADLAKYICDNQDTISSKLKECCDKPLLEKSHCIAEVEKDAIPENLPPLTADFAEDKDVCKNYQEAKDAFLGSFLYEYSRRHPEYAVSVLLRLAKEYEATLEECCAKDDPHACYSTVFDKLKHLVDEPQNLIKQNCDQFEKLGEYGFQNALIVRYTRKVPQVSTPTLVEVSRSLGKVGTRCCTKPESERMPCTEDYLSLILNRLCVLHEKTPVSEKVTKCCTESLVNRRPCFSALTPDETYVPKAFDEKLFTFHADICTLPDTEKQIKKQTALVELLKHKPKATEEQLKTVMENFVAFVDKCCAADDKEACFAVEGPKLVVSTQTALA
Compound,composite z-score [1],z-score [2],composite z-score [3],composite z-score [4],composite z-score [5],composite z-score [6],composite z-score [7],composite z-score [8],composite z-score [9],composite z-score [10],composite z-score (Albumin (Bos taurus)),composite Z-score [11],composite z-score [12],composite z-score [13],composite z-score [14],composite z-score [15],composite z-score [16],composite z-score (Sam68 (KHDRBS1)),composite z-score [17],composite z-score [18]
Cc1ccc(S[C@]2(C(=O)NCC(F)(F)F)CC(=O)N(Cc3cc(C(F)(F)F)cc(C(F)(F)F)c3)[C@@H]2c2ccc(CO)cc2I)cc1,-0.886,-0.964,-0.868,-0.364,0.0808,-0.231,-0.0035,-0.426,-0.152,-0.379,0.803,0.439 (inactive),-0.291,-0.164,0.14,0.869,-0.0008,-1.47,-1.54,-0.41
Cn1cccc1C(O)C1C=CC2C(=O)N(c3ccccc3)C(=O)C2N1Nc1ccccc1 (stereo not given),1.09,-0.36,0.739,1.69,0.405,0.181,-0.0578,0.977,1.31,1.68,0.857,0.581 (inactive),0.346,0.2,0.805,2.37,0.461,1.3,0.352,1.19
CS(=O)(=O)CCOC(=O)C1=CC(CCCO)=CC(c2ccc(CN3CCCC3)cc2)N(Cc2sc3ccccc3c2Cl)C=C1C(=O)OCCS(C)(=O)=O (stereo not given),0.611,-2.64,1.12,2.26,0.91,-0.0297,0.318,1.49,2.83,2.86,1,1.14 (inactive),0.439,0.251,0.823,2.21,1.12,1.3,1.03,1.19
COCCOC(=O)N1C(=O)[C@@]2(c3cc(C#CCCO)ccc31)[C@H](c1ccc(OCCO)cc1)N1[C@H](c3ccccc3)[C@H](c3ccccc3)OC(=O)[C@H]1[C@@H]2C(=O)Nc1nc2ccccc2s1,0.281,-1.13,0.95,0.751,0.682,-0.0977,0.626,0.0947,1.08,1.96,0.648,-0.22 (inactive),0.0556,0.02,0.406,0.556,0.559,1.31,0.27,1.13
O=C1OCCC=C[C@H]2OC34C=CCN(c5ccc6ccccc6c5)C(=O)[C@H]3N(CCCO)C(=O)[C@@H]4C12 (stereo not given in full),-2,-0.24,-1.31,-0.834,-0.885,-0.294,-0.153,0.181,-1.25,-1.27,-1.39,0.168 (inactive),-0.278,-0.205,-0.303,-0.626,-0.678,-1.82,-2.29,-0.533
O=C(NCCN1CCOCC1)[C@@H]1c2ccccc2C(=O)N(Cc2ccccc2Cl)[C@H]1c1ccc(CO)cc1,-0.388,-0.786,-0.341,-0.635,-0.725,0.0491,-0.471,0.414,-0.815,0.27,-0.281,0.239 (inactive),-0.224,-0.0986,0.667,0.0465,1.67,-0.721,-0.761,-1.19
CC1CC/C=C\[C@H]2OC34C=CCN(c5ccc6ccccc6c5)C(=O)[C@H]3N(CCCO)C(=O)[C@@H]4C2C(=O)O1 (stereo not given in full),-0.499,0.197,-1.85,-0.568,-0.028,-0.287,-0.291,-0.285,-0.406,-0.905,-0.132,1.18 (inactive),-0.276,-0.16,0.574,-0.515,-0.701,-0.335,-1.77,-0.71
CC(C)N1CC=CC23O[C@@H]4C=CCCOC(=O)C4[C@H]2C(=O)N(CCCO)[C@@H]3C1=O (stereo not given in full),0.0707,-1.15,-0.539,-0.544,-0.694,-0.145,-0.0769,-0.0546,0.263,-0.659,-0.682,-0.472 (inactive),-0.112,-0.0995,0.734,-0.192,0.303,0.334,-0.347,-0.0639
CCOC(=O)C[C@H]1[C@H](OC(=O)c2ccc(C(=O)c3ccccc3)cc2)[C@@H](NC(=O)CC(C)C)c2cc(OCCCO)ccc2N1C(=O)c1ccccc1,1.3,-1.12,0.53,0.735,-0.165,-0.0758,-0.167,-0.0927,0.537,0.741,0.415,-0.24 (inactive),0.104,-0.0357,0.351,1.01,-0.0609,1.3,0.262,1.05
COc1ccc(CCNC(=O)[C@@H]2c3ccccc3C(=O)N(C3CCCCC3)[C@H]2c2ccc(CO)cc2)cc1,1.48,-1.82,-0.306,0.112,-0.184,-0.0403,0.0098,-0.402,-0.17,0.371,-0.295,0.0861 (inactive),-0.119,-0.0317,0.608,2.15,0.922,0.508,-0.524,0.802
COC(=O)[C@@]1(Cc2ccccc2)[C@H]2c3cc(C(=O)N4CCCC4)n(CCc4ccccn4)c3C[C@H]2CN1C(=O)c1ccccc1,1.43,-1.65,-0.204,2.13,0.842,-0.0776,-0.353,1.84,2.53,0.298,1.06,-1.17 (inactive),0.682,0.133,0.88,3.46,0.589,0.761,-0.607,0.606
C=C(COC)C(=O)CC[C@@H](OC(C)=O)c1cccc(OCCO)c1,-0.297,-2.41,-0.278,-0.582,-0.909,-0.0403,-0.214,-0.0827,0.578,-0.485,-0.693,-0.0662 (inactive),-0.0647,-0.125,0.59,-0.591,-0.621,-0.873,-0.109,-0.797
